In PubChem BioAssay (NCI) one finds growth data, which are given here for 16 compounds.

Compounds without any hit were thinned out: in the full panel of roughly 83,000, 20% have a hit.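 Each cell line was grown in a 96-well plate and treated with one concentration of compound for 48 hours. Values below 10 were considered active.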 Unmarked numbers belong to inactive results. Calls of active or inactive are those of the source.

Assay in all cases: NCI-60 one-dose screen, 48 h (100 = growth as untreated, 0 = no growth, -100 = all killed)
The test system of assay [1] is T-47D breast. As to conditions: 10 µM.
The test system of assay [2] is BT-549 breast. The following applies: 10 µM unless noted.
Assay [3] relates to MDA-MB-435 melanoma. The following applies: 10 µM unless noted.
Assay [4] concerns SW-620 colon. As to conditions: 10 µM unless noted.
The subject of assay [5] is MCF7 breast. As to conditions: 10 µM unless noted.
The test system of assay [6] is HCT-116 colon. The following applies: 10 µM unless noted.
Assay [7] relates to HCC-2998 colon. The following applies: 10 µM unless noted.
Assay [8] deals with KM12 colon. As to conditions: 10 µM unless noted.

For the compound `O=C1C(Br)=C(c2ccccc2)C(=O)C(Br)=C1c1ccccc1`, the growth is 73.4% in assay [1]; 97.7% in assay [2]; 91.4% in assay [3]; 94.2% in assay [4]; 92.6% in assay [5]; 90.3% in assay [6]. Moreover, the growth was 98.2% in assay [7] and 102% in assay [8].

As to `O=c1ccc2ccccc2o1`, the growth was 116% in assay [1]; 87.1% in assay [2]; 102% in assay [3]; 105% in assay [4]; 98.3% in assay [5]; 104% in assay [6]. The growth is 106% in assay [7] and 99.1% in assay [8].

Take `O=C(O)CCN1CCN(c2cccc(Cl)c2)CC1`: the growth was 98.3% in assay [1]; 104% in assay [2]; 93.1% in assay [3]; 107% in assay [4]; 86.1% in assay [5]; 102% in assay [6]. In addition, the growth in assay [7] and in assay [8] was 114% each time.

Consider `Cc1ccc(-c2nnc(COc3ccc(-c4nnc(N)s4)cc3)o2)cc1`, for which the growth in assay [1] was 101%; in assay [2] it was 92.9%; in assay [3] it was 72.4%; in assay [4], 94.8%; in assay [5] it was 68.3%; in assay [6], 63.4%. Moreover, the growth in assay [7] is 107%; in assay [8], 92.6%.

Consider `COc1ccc(Cn2c(Br)c3c(c2-c2cc(OC)c(OC)c(OC)c2)CCc2sc(N)nc2-3)cc1`, for which the growth in assay [1] is 59.7%; in assay [2], 44.2%; in assay [3] it was -40.1% (active); in assay [4], 19%; in assay [5], 10.1%; in assay [6], 6.12% (active). Besides, the growth in assay [7] was 12.4%; in assay [8], 27.2%.

On to `O=[N+]([O-])c1cc2c(cc1Br)C1C(C3C2C(Cl)(Cl)C(Cl)=C(Cl)C3(Cl)Cl)C(Cl)(Cl)C(Cl)=C(Cl)C1(Cl)Cl` (stereo not drawn), for which the growth in assay [1] was 90.8%; in assay [2], 93.1%; in assay [3] it was 103%; in assay [4], 115%; in assay [5] it was 91.5%; in assay [6], 89.7%. Also, the growth in assay [7] is 93.4%; in assay [8] it was 106%.

In the case of `CCOC(=O)C1=C(C)N2C(=NC3=C(CCCC/C3=C\c3ccccc3)C2c2ccccc2)S1` (stereo not drawn), the growth is 78.7% in assay [1]; 99.1% in assay [2]; 93.7% in assay [3]; 101% in assay [4]; 87.8% in assay [5]; 96.3% in assay [6]. Moreover, the growth in assay [7] was 94.9%; in assay [8], 97.3%.

As for `c1ccc(-c2nc(N3CCOCC3)c3c4c(sc3n2)CCCCCC4)nc1`, the growth in assay [1] was 17.8%; in assay [2], 58.3%; in assay [3], 61.9%; in assay [4], 86.9%; in assay [5], 3.9% (active); in assay [6], 27.7%. In addition, the growth in assay [7] was 72.7%; in assay [8], 44.7%.

Turning to `C=C(C)CCCC(C)CC#N` (stereo not drawn), the growth in assay [1] is 92.7%; in assay [2], 95.9%; in assay [3], 104%; in assay [4], 115%; in assay [5], 99.3%; in assay [6], 97.5%. The growth in assay [7] was 104%; in assay [8] it was 95%.

For `CN1CCc2cccc3c2C1Cc1ccc(O)c(O)c1-3` (stereo not drawn), the growth is 89.3% in assay [1]; 81.6% in assay [2]; 98.6% in assay [3]; 34.8% in assay [4]; 81.6% in assay [5]; 77% in assay [6]. The growth in assay [7] is 86.5%; in assay [8] it was 96.4%.

Take `Nc1c(Br)cc(Br)cc1-c1n[nH]c(=O)[nH]c1=O`: the growth was 103% in assay [1]; 101% in assay [2]; 99.2% in assay [3]; 96.9% in assay [4]; 99.8% in assay [5]; 107% in assay [6]. The growth in assay [7] is 111%; in assay [8], 99.8%.

As to `COc1ccccc1/C=C/C(=O)/C=C/c1ccccc1O`, the growth was -37.2% (active) in assay [1]; -34.1% (active) in assay [2]; -36.3% (active) in assay [3]; -80.3% (active) in assay [4]; -18.6% (active) in assay [5]; -93.2% (active) in assay [6]. The growth is 4.04% (active) in assay [7] and -93.9% (active) in assay [8].

`CCCCCCCCCCCC(=O)[O][Sn]([CH2]CCC)([CH2]CCC)[CH2]CCC`: the growth in assay [1] was -89.9% (active); in assay [2] it was -100% (active); in assay [3], -91.6% (active); in assay [4], -43.2% (active); in assay [5] it was -88.2% (active); in assay [6], -100% (active). Moreover, the results for the growth in assay [7] and in assay [8] were -92.2% (active) and -91.4% (active), respectively.

As to `Clc1ccc2c(c1)C[C@H]1C[C@@H](c3cccs3)N2O1`, the growth in assay [1] was 97.1%; in assay [2] it was 105%; in assay [3], 95.9%; in assay [4], 99.1%; in assay [5], 105%; in assay [6], 105%. For the same compound, the growth in assay [7] was 99.8%; in assay [8], 104%.

Consider `CCOC(=O)C1=C(C)N2C(=NC3=C(CCCC/C3=C\c3cc(OC)c(OC)c(OC)c3)C2c2cc(OC)c(OC)c(OC)c2)S1` (stereo not drawn), for which the growth in assay [1] was 45.9%; in assay [2] it was 55.1%; in assay [3], 68.4%; in assay [4] it was 82.5%; in assay [5], 60.9%; in assay [6], 68%. Besides, the results for the growth in assay [7] and in assay [8] were 85% and 67.5%, respectively.

Turning to `CCOC(=O)c1cn2c3c(cc(F)cc3c1=O)C(CC)c1ccccc1C2` (stereo not drawn), the growth in assay [1] is 93.1%; in assay [2] it was 96.7%; in assay [3], 93.9%; in assay [4], 107%; in assay [5], 90.3%; in assay [6] it was 102%. In addition, the values for the growth in assay [7] and in assay [8] were 93.7% and 102%, respectively.
